# Screens (PubChem BioAssay)
# TTR transcr act = TTR transcription activation, primary screen; SH-SY5Y TTR promoter Gaussia luciferase, luminescence; 100% = recombinant luciferase protein wells; activation, % at 16.7 µM; actives 1.3% (n = 92,000);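 active = activation above the mean of all tested compounds plus 3 SD, cut at about 9.5% in these data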;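 note: cells exposed to compounds for one day before reading; 0% = median of all test compound wells on the plate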
# HuH7 TTR inh = HuH7 TTR transcription inhibition, counter-screen; shares compounds with TTR transcr act; HuH7 TTR promoter-Gaussia luciferase reporter, luminescence; inhibition, % at 16.7 µM; actives 4% (n = 1,100); AID 1117279;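 active = average inhibition above the solvent-only control wells' mean plus 3 SD, cut at about 15% in these data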;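 note: 0% = cells with DMSO only and 100% = cells with inhibitor control FD; inhibitors lower well luminescence so higher value means more inhibition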
# TTR act confirm = human TTR transcription activation, confirmation; shares compounds with TTR transcr act; 1,100 tested, under 10 active; SHSY5Y TTR promoter Gaussia luciferase, luminescence; 100% = purified Lucia enzyme wells, no cells; activation, % at 16.7 µM;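 active = mean activation above a set limit taken from the earlier primary screen, cut at about 11% in these data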;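 note: 0% = DMSO-treated cells and 100% = recombinant Lucia luciferase without cells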
# * = called active by the depositor. Shown is part of a subset that was picked to be rich in hits.
SMILES,TTR transcr act,others
O=C1C(C23CC4CC(CC(C4)C2)C3)C(=O)N(c2ccccc2)N1c1ccccc1,51*,HuH7 TTR inh=2;TTR act confirm=0
CN(Cc1ccccc1)C(=O)c1cccc(NC(=O)Cc2ccc(NC(=O)C3CCCN(C(=O)C4CCCC4)C3)cc2)c1 (configuration not stated),-5,
O=C(CN1CCOCC1)NCCNS(=O)(=O)c1ccccc1,0,
Cc1ccc(S(=O)(=O)N2[C@@H](c3ccc(F)cc3)C(C(=O)O)=CC[C@H]2c2cccc(Cl)c2)cc1,1,
Cc1ccc(Sc2nnc(-c3ccccc3)cc2C#N)cc1,4,
CCOC(=O)CC1c2nc3ccccc3cc2CN1C(=O)OCC (configuration not stated),0,
CC(=O)N(CN1C(=O)c2ccc([N+](=O)[O-])cc2C1=O)c1cccc(C(=O)O)c1,1,
COc1ccccc1NC(=O)Cc1csc(NC(=O)c2ccccc2)n1,-1,
CCOC(=O)[C@H]1[C@H]2COc3ccc(Br)cc3[C@@H]2N2C(=O)c3cc(OC)c(OC)cc3NC(=O)[C@@]12C,-2,
C=CC(=O)Nc1cccc(Oc2cc(Cl)nc3[nH]ccc23)c1,-3,
CCCCc1cc(=O)oc2cc(OCC(=O)NCCN3CCOCC3)c(Cl)cc12,11*,HuH7 TTR inh=-25;TTR act confirm=2
COCCOC(=O)C1=C(C)Nc2ncnn2C1c1ccco1 (configuration not stated),13*,HuH7 TTR inh=-10;TTR act confirm=1
COc1cc(/C=C/C(=O)OCC(=O)NC(=O)C2COc3ccccc3O2)ccc1OC(F)F (configuration not stated),1,
CC(C)C(NC(=O)c1ccco1)C(=O)OCC(=O)Nc1ccc(C(N)=O)cc1 (configuration not stated),3,
CC(=O)Nc1ccc(NC(=O)C2(C)CC2(Cl)Cl)cc1 (configuration not stated),-1,
COc1ccc(-c2nnc(SCc3nc4ccccc4s3)n2C(C)C)cc1,-1,
Cc1ccc(NC(=S)Nc2cccc(-c3n[nH]c(=S)o3)c2)cc1,74*,HuH7 TTR inh=1;TTR act confirm=0
Cc1ccc2c(C(=O)CNc3nncs3)c(C)[nH]c2c1,2,
C=CCSC1=Nc2cc(OC)c(OC)cc2C2=NC(=O)CN12,31*,HuH7 TTR inh=14;TTR act confirm=-1
Cc1cc(NC(=O)C(C)SCC(=O)OC(C)C(=O)Nc2cccc(C#N)c2)no1 (configuration not stated),0,
CCC1(CC)C(=O)N=C2c3ccccc3C(=O)N21,48*,HuH7 TTR inh=-16;TTR act confirm=0
c1ccc(-c2nnc(CSc3nnc(-c4cccs4)o3)o2)cc1,1,
CCCC(=O)N(Cc1cccnc1)c1nc2c(OC)ccc(Cl)c2s1,0,
CCc1ccc(Nc2nc(N3CCOCC3)nc(N3CCOCC3)n2)cc1,1,
Cc1cnc(C(=O)N(CCCn2ccnc2)C2C(=O)Nc3ccccc3N=C2c2ccccc2)cn1 (configuration not stated),0,
SMILES,TTR transcr act,others
Cn1c2ccc(F)cc2c2ncn(Cc3ccccn3)c(=O)c21,15*,HuH7 TTR inh=-14;TTR act confirm=-1
CC(C)(C)c1ccc(NC(=O)c2ccccc2)c([N+](=O)[O-])c1,1,
Cc1ccc(SCCN2CCC(O)CCC2=O)cc1 (configuration not stated),23*,HuH7 TTR inh=-9;TTR act confirm=0
Cc1ccc(Cl)cc1NC(=O)CN1CCOCC1,4,
O=C(NCCc1nc2ccccc2[nH]1)/C(=C/c1ccco1)NC(=O)c1ccccc1Br,-1,
CCOC(=O)C1C(=O)CC(C)(O)C(C(=O)OCC)C1c1ccc(SC)cc1 (configuration not stated),-2,
O=C(Nc1ccccc1)OC1CC2CC1[C@H]1CCCCN1[C@H]2Cc1ccccc1 (some centres not stated),-1,
O=C(NCc1ccc(Cl)cc1)c1csc(-c2cccnc2)n1,1,
CCN1CCN(S(=O)(=O)c2ccc3c(c2)NC(=O)CS3)CC1,2,
CCc1cccc(C)c1N1C(=O)CC(C)(C)CC1=O,3,
NNC(=O)c1nn(-c2ccc(Cl)cc2)cc1O,4,
COc1ccc(CCNC(=O)c2cnn(-c3ccccc3)c2N)cc1OC,0,
COCCCNC(=O)/C=C/[C@H]1O[C@@H](n2cnc3c(NC(=O)c4ccccc4)ncnc32)[C@H](O)[C@@H]1O,3,
CCOC(=O)NNC1CC(=O)N(c2ccccc2)C1=O (configuration not stated),2,
CCN1CCN(Cc2ccc(NC(=O)c3ccc(C)c(NC(=O)c4cccc5[nH]ccc45)c3)cc2C(F)(F)F)CC1,-2,
N#CCCN(Cc1ccccc1)C(=O)c1nccnc1C(=O)O,-1,
